# Assay outcomes deposited in PubChem by National Center for Advancing Translational Sciences (NCATS).
# Pf growth 48h: Primary qHTS for delayed death inhibitors of the malarial parasite plastid, 48 hour incubation | Potency, µM (highest dose often 28.7 µM), inactives show at the highest dose activity change, negative = inhibition, usual class: inhibitors | actives 5.9% (n = 310,000) | P. falciparum luciferase growth in erythrocytes, 48 h
#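 Firefly luciferase activity from engineered P. falciparum reports growth; inhibitors lower the luminescent signal. Cultures contained 2% hematocrit erythrocytes at 0.1% final parasitemia.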
# Vaccinia mCherry: qHTS for Stage-Specific Inhibitors of Vaccinia Orthopoxvirus: mCherry Reporter Primary qHTS | actives 0.63% (n = 310,000) | Potency, µM (top dose mostly 36.5 µM), inactives show at the top dose activity change, negative = inhibition, hits mostly inhibitors | Vaccinia virus mCherry reporter infection, fluorescence | AID 720579, 2013; calls by dose curve; tested in A549 cells; also: nearly all actives have a fitted effect of over 35% in size
# VACV Venus inh: qHTS for Stage-Specific Inhibitors of Vaccinia Orthopoxvirus: Venus Reporter Primary qHTS; AID 720580, 2013; actives 0.46% (n = 330,000); Potency, µM (top dose mostly 36.5 µM), without a hit: top-dose activity change, negative = inhibition, hits mostly inhibitors; Vaccinia virus Venus reporter expression, fluorescence; calls by dose curve; tested in A549 cells; also: nearly all actives have a fitted effect of over 30% in size
# AMA1 RON2 block: qHTS for Inhibitors of AMA1-RON; Towards Development of Antimalarial Drug Lead: Primary Screen | AlphaScreen AMA1-biotinylated RON2 peptide binding | Potency, µM (top dose mostly 58.2 µM), without a hit: at the highest dose activity change, negative = inhibition, most hits filed as inhibitors | actives 0.2% (n = 360,000) | AID 720542, 2013;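 also: 0% = vehicle wells and -100% = peptide control; nearly all actives have a fitted effect of over 45% in size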
#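 AMA1 (3D7) with his tag at 25 nM final met compounds first, then biotinylated RON2 peptide at 25 nM; detection used donor plus acceptor beads, 10 µg/mL apiece, read by AlphaScreen after 30 min at room temperature.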
# Pf growth 96h: Primary qHTS for delayed death inhibitors of the malarial parasite plastid, 96 hour incubation. P. falciparum luciferase reporter growth, 96 h. Potency, µM (series often up to 28.7 µM), without a hit: at the highest dose activity change, negative = inhibition, actives largely listed as inhibitors. actives 6.9% (n = 320,000). AID 504834, 2011
#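 Plates of compound plus infected erythrocytes (2% hematocrit, 0.05% parasitemia final) incubate 96 hours, 37 C, 5% CO2. Detection reagent added; reduced luminescence from the parasites' luciferase reporter flags inhibition.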
# The depositor's hits bear a star; i = inactive; ? = inconclusive; · = not tested or not shown; [ ] = another dose, or the depositor's remark. Only some compounds are listed: those with a hit (about 8.7% of all), similar ones and a draw of the others. Unless noted, calls follow the shape of the dose curve; as a rule, active = well fitted curve in the direction sought with a large enough effect; inconclusive = small, poorly fitted or top-dose-only effect, or another doubt; inactive = no such curve, though single readings can be large; an effect the other way counts as inactive or inconclusive. Unless noted, % is scaled to controls: 0 for no effect and ±100 for the full control effect; potency is read from the fitted curve at half-maximal effect.
SMILES,Pf growth 48h,Vaccinia mCherry,VACV Venus inh,AMA1 RON2 block,Pf growth 96h
CCOc1ccccc1N(CC(=O)NCCSc1ccccn1)S(=O)(=O)c1ccc(C)cc1,?,-5%,8%,4%,1%
CCO[C@H]1O[C@@H]([C@H](COCc2ccccc2)OCc2ccccc2)[C@@H](OCc2ccccc2)[C@H]1O,6.4µM*,·,·,·,4.5µM*
COC(=O)c1cc(S(=O)(=O)N2CCN(c3ccc(F)cc3)CC2)cn1C,29%,-17%,-9%,5%,9.3µM*
COc1ccc(S(=O)(=O)NCc2cccs2)cc1,·,·,·,-5%,-15%
Fc1ccc2c(c1)nnn2C1CCN(Cc2c(Cl)cccc2Cl)CC1,10µM*,·,-4%,2%,10µM*
CCOC(=O)c1ccc(NC2=CC(=O)C(=O)c3ccccc32)cc1,5.9µM*,·,-4%,-8%,70%
CCNc1ccc(C(=O)N/N=C/c2c(C)nn(-c3ccccc3)c2N2CCCC2)cc1[N+](=O)[O-],-9%,-8%,-4%,1%,-19%
CCOC(=O)c1c(-c2ccccc2)oc2ccc(NS(=O)(=O)c3cc(C)c(C)cc3C)cc12,·,-28%,-8%,·,·
O=C(CN1C(=O)c2ccccc2C1=O)NC1CCS(=O)(=O)C1 (configuration not stated),·,i,-6%,-1%,·
O=C(CSc1nc(=O)n(CCN2CCOCC2)c2c1CCC2)Nc1ccccc1,·,-5%[7.34 µM],-15%[7.34 µM],·,·
COc1cc(NC(=O)c2cc(C3CC3)nc3c2c(C)nn3-c2ccc(C)cc2)cc(OC)c1,·,-9%,-19%,·,·
O=C(Nc1ccccc1N1CCN(C(=O)c2ccccc2)CC1)c1ccc(Br)o1,0%,·,·,0%,9.3µM*
COc1ccc(NC(=O)c2oc3ccccc3c2NC(=O)c2cc(=O)c3c(C)cc(C)cc3o2)cc1,·,0%,-14%,·,·
CCN(CC)c1ccc(/C=N/Nc2nc3ccccc3[nH]2)c(O)c1,·,·,?,?,1.2µM*
CC(=O)O/N=C/c1c(N2CCOCC2)n(C)c2ccccc12,3.7µM*,·,·,52%,3.7µM*
COc1ccc(-c2cc(C(=O)N3CC4(C)CC3CC(C)(C)C4)no2)cc1 (configuration not stated),·,·,·,-5%,?
Cc1sc2nc(CSc3ccccc3)nc(N3CCC(C(N)=O)CC3)c2c1C,?,·,·,-13%,12µM*
O=c1[nH]c(/C(Cl)=C/c2cc(Cl)ccc2O)nc2cc(Cl)ccc12,-23%,-10%,-16%,8%,9.3µM*
COc1cc2cnc(-c3ccccc3)c(-c3ccc(C#N)cc3)c2cc1OC,2.3µM*,i,-28%,-3%,?
Oc1ccc(/C=N/Nc2cc(N3CCCC3)nc(N3CCCC3)n2)cc1,?,-25%,-20%,7%,2.1µM*
COCc1c(C(=O)NC2CCCCC2)cnn1-c1nccc(-c2cc(C)sc2C)n1,·,-2%,-1%,·,·
COc1ccc(N=C2S/C(=C\c3ccc(Cl)c([N+](=O)[O-])c3)C(=O)N2CCN(C)C)cc1,-28%,-23%,?,14µM*,-6%
Cc1c(C(=O)NC(=S)Nc2ccccc2N2CCCC2)cccc1[N+](=O)[O-],15µM*,-23%,-15%,7%[2.32 µM],?
N#CCc1nc2c3c4c(sc3ncn2n1)CCCC4,·,-2%,-15%,12%,10µM*
CCOc1ccc(N2CC(C(=O)N3CCCC3)CC2=O)cc1 (configuration not stated),12%,14%,19%,-4%,12µM*
SMILES,Pf growth 48h,Vaccinia mCherry,VACV Venus inh,AMA1 RON2 block,Pf growth 96h
CCCN1C(=O)c2[nH]nc(-c3cc(Cl)c(C)cc3O)c2C1c1ccc(O)c(OC)c1 (configuration not stated),?,·,·,92%,10µM*
COc1ccc(CNC(=O)c2cc3c(=O)n4ccccc4nc3n(Cc3cccnc3)c2=N)cc1,?,·,·,-1%,-7%
COc1ccc(C2C(C(=O)N3CCCCC3)CC(=O)N2c2ccc(OC)cc2)cc1 (configuration not stated),1.7µM*,·,·,0%,9.3µM*
CN(CC(O)COc1ccc(OCC(O)CN(C)C2CCCCC2)cc1)C1CCCCC1 (configuration not stated),?,i,-23%,5%,35%
COc1cc(OC)c(NC2=CC(=O)C(=O)c3ccccc32)cc1Cl,0.33µM*,0.89µM*,3.2µM*,-15%,53%
COc1ccc(OC)c(C(Cc2ccnc3ccccc23)Cc2ccnc3ccccc23)c1,·,14%,-19%,·,·
COc1ccc2c(c1)Cc1sc(NC(=O)c3cccs3)nc1-2,5.9µM*,·,·,-2%,-10%
Cc1c(NC(=O)Nc2cccc(C#N)c2)c(=O)n(-c2ccccc2)n1C,12%,·,·,-17%,3.7µM*
N#Cc1c(NC(=O)CSc2nc(N)cc(=O)[nH]2)sc2c1CCCCCC2,-1%,-23%,-21%,1%,26%
CCCN1CNc2c(c(=O)[nH]c(=S)n2CCc2ccc(Cl)cc2)C1,·,i,-12%,·,·
Nc1ccc(-c2cc3ccccc3[nH]2)cc1,·,-19%,-9%,·,·
Cc1nn(-c2ccccc2)c(C)c1/C=N/NC(=O)c1cc(C23CC4CC(CC(C4)C2)C3)[nH]n1,3.3µM*,-6%,?,20%,2.1µM*
Cc1ccc(C(=O)N/C(=C\c2cccs2)C(=O)NC2CCCCC2)cc1,·,-15%,-23%,-8%,4.1µM*
Cc1sc2ncn(CC(=O)Nc3ccc(F)cc3Cl)c(=O)c2c1S(=O)(=O)N1CCN(c2ncccn2)CC1,·,2%,-5%,·,·
Cc1ccc(S(=O)(=O)N2CCN(C)CC2)cc1[N+](=O)[O-],32%,·,·,-5%,214%
Cc1ccnc(NS(=O)(=O)c2ccc(NC(=O)c3ccc([N+](=O)[O-])s3)cc2)n1,4.1µM*,·,·,-13%,12µM*
COc1ccccc1C(=O)Nc1ccnn1C1CCN(C/C=C/c2ccc(F)cc2)CC1,12µM*,-19%,-30%,0%,-13%
Nc1nc(NCC2CCCO2)nc(Nc2ccccc2)c1[N+](=O)[O-] (configuration not stated),10µM*,-22%,-28%,13%,?
CSc1n[nH]c(-c2sccc2OCc2ccc(C)cc2)n1,?,·,·,-5%,4.1µM*
